High-throughput results: PubChem, several laboratories
The list is not random: actives were taken first. Their share in the collection is about 4.2%.
tim23-1 inh = growth inhibitors of tim23-1 mutant yeast, primary screen, luminescence, uHTS; S. cerevisiae tim23-1 growth, BacTiter-Glo luminescence, 24 h; inhibition, % at 20 µM; actives 1.3% (n = 330,000);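 active = growth inhibition of the mutant yeast at or above 50%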;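 note: temperature-sensitive mutant grown at 25 °C; plate controls were DMSO-treated mutant yeast for no effect and medium wells lacking yeast for full effect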
tim10-1 inh = growth inhibitors of tim10-1 mutant yeast, primary screen, luminescence, uHTS. S. cerevisiae tim10-1 ts strain growth, BacTiter-Glo, 24 h. actives 2.2% (n = 330,000). inhibition, % at 20 µM;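 active = inhibition of at least 40%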;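 note: mutant grown at 25 °C; 0% = DMSO wells with yeast and 100% = wells holding no yeast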
V-ATPase pHluor = regulators of yeast V-ATPase proton pumping, primary screen, pHLuorin cytosolic pH fluorescence; S. cerevisiae; response, % at 10 µM; actives 0.37% (n = 350,000); AID 504577, 2011; in the data active = response mostly above about 7.3%, no sharp cut-off; inactive = mostly below about 5.4%; note: actives read high
TIM10 inh = growth inhibitors of isogenic TIM10 control yeast, primary screen, counter-screen for tim10-1 yeast inhibitor project, luminescence, uHTS; S. cerevisiae TIM10 strain growth, BacTiter-Glo luminescence, 24 h; inhibition, % at 10 µM; actives 1.4% (n = 330,000); AID 463195, 2010;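 active = inhibition of 40% or more at the single tested concentration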;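 note: wild-type TIM10 isogenic control strain grown at permissive 25 °C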
NALP1 inh = NALP1 inflammasome inhibitors in reconstituted yeast, colorimetric, S. cerevisiae, triplicate retest | AID 2071, 2009 | S. cerevisiae NALP1/ASC/caspase-1 growth, X-gal OD620, 72 h | inhibition, % at 10 µM | actives 0.61% (n = 280,000); in the data active = inhibition mostly above about 24%, no sharp cut-off; inactive = mostly below about 32%
NALP3 yeast inh = NALP3 inflammasome inhibitors in reconstituted yeast, primary screen, luminescence, uHTS | Yeast reconstituted NLRP3/ASC/caspase-1, beta-gal luminescence, 24 h | inhibition, % at 10 µM | actives 0.39% (n = 330,000);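 active = inhibition of 50% or more; inactive = inhibition below 50%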;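 note: plate controls were induced DMSO wells for no effect and uninduced yeast grown without galactose for full effect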
tim10-1 conf = growth inhibitors of tim10-1 mutant yeast, confirmation, single concentration, luminescence, S. cerevisiae | S. cerevisiae tim10-1 ts strain growth, BacTiter-Glo, 24 h | AID 463213, 2010 | inhibition, % at 20 µM | shares compounds with tim10-1 inh | actives 56% (n = 7,400);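 active = inhibition of yeast growth at or above a set limit in either of two repeat tests at 20 µM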;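 note: tim10-1 mutant grown at permissive 25 °C to find synthetic lethal compounds; 0% = DMSO yeast wells and 100% = medium wells without yeast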
tim10 confirm = growth inhibitors of wild-type TIM10 yeast, confirmation, counter-screen for tim10-1 synthetic lethality project, single concentration, luminescence, S. cerevisiae; shares compounds with TIM10 inh; S. cerevisiae tim10 strain growth, BacTiter-Glo luminescence, 24 h; inhibition, % at 10 µM; actives 63% (n = 4,600); AID 463215, 2010;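 active = inhibition of yeast growth at or above a set limit in either of two replicates at 10 µM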;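 note: this counterscreen used the strain with wild-type TIM10; 0% = yeast with DMSO and 100% = medium wells lacking yeast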
Active calls of the source: *; x = no result shown.

SMILES	tim23-1 inh	tim10-1 inh	V-ATPase pHluor	TIM10 inh	NALP1 inh	NALP3 yeast inh	tim10-1 conf	tim10 confirm
O=C(Cc1ccccc1)Nc1nc(-c2cccs2)cs1	34	36	1	25	17	22	x	x
Cc1c(/C=N/NC(=O)c2sc3ccccc3c2Cl)cnn1C	11	53*	1	43*	-4	5	34*	50*
C=CCn1c(SCc2c(F)cccc2Cl)nnc1-c1ccco1	46	41*	2	51*	9	9	37*	23
CCN1/C(=C\C(=S)Nc2ccccc2)Sc2ccccc21	40	45*	-1	50*	-3	30	12	43*
C/C(=N\NS(=O)(=O)c1ccc(C)cc1)c1ccc(Br)s1	29	31	-1	27	8	8	x	x
Cc1ccccc1-n1cnc2cc(NCc3cccs3)ccc21	43	25	6	36	1	7	x	x
CCOC(=O)C1=C(C)Nc2nc(SCc3cccnc3)nn2C1c1ccc(OC)cc1 (centres undefined)	12	7	-2	2	-5	5	x	x
CC1CCCN(CCCNC(=O)c2nn(C)c3c2CS(=O)(=O)c2ccccc2-3)C1 (centres undefined)	2	-3	-2	4	6	24	x	x
CCN(CC)c1ncnc2c1ncn2Cc1c(Cl)cccc1Cl	41	50*	-3	42*	-9	9	37*	-8
C=CCNc1ncnc2sc(SC)nc12	21	9	4	13	24	15	x	x
Cc1ccc(/C(N)=N/OC(=O)c2ccco2)cc1	38	46*	-1	52*	-90	13	34*	37*
CC(=O)/C(=N\Nc1ccccc1)Sc1nnc(-c2ccccc2)n1-c1ccccc1	25	44*	-1	46*	-3	19	29	4
O=C(O)c1cc(S(=O)(=O)NCCN2CCNC2=O)ccc1O	-10	5	3	6	30	0	x	x
CN=C(Nc1ccc(Br)cc1)SC1CC(=O)N(c2ccc(OC)cc2)C1=O (centres undefined)	18	41*	3	45*	0	6	22	27
COC(=O)N1C(=O)[C@](c2ccccc2)(C2CCCCC2)N1C(=O)OC	49	49*	1	43*	21	12	32*	39*
CC1CCC(NC(=O)Nc2cccs2)CC1 (centres undefined)	37	54*	7	60*	12	5	73*	46*
CCCCN(CC)CCNC(=S)Nc1ccc2nc(N3CCN(C)CC3)cc(C)c2c1	-14	0	4	-16	26	24	x	x
S=C(NCc1ccco1)Nc1cc(Cl)c(Cl)cc1Cl	43	44*	-1	42*	29	27	28	-21
O=C(C[n+]1cn(C(F)F)c2ccccc21)c1ccc(OC(F)F)cc1	49	56*	-1	53*	-9	-6	47*	39*
CCc1ccc2c(c1)C1(NN=C(c3cccc4ccccc34)S1)C(=O)N2 (centres undefined)	50	54*	2	55*	10	28	47*	59*
O=C1c2cccc3c([N+](=O)[O-])ccc(c23)C(=O)N1c1ccc(Cl)cn1	2	77*	-33	74*	6	-8	66*	89*
Cn1c2c(c(=O)n(C)c1=O)C(CC(=O)Nc1ccccc1)C(=O)N2 (centres undefined)	3	-2	-2	-1	-1	11	x	x
